According to PubChem BioAssay (Tox21):
Records with an inconclusive call do not appear. Entries that show only a call come without a potency. Activity calls are given as the source filed them. Calls follow the shape of the full dose curve.

Target: Beta-2 adrenergic receptor (Homo sapiens) (UniProt P07550)
Assay: Adrenergic beta2 receptor (ADRB2) small molecule agonists, cell-based qHTS assay (AID 1963593)
Outline: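 CHO cells stably over-expressing ADRB2 were plated overnight at 37C, then dosed with compounds plus a stimulation mix containing 100uM IBMX and 25uM Ro-20-1724 for 0.5hr at room temperature. cAMP was measured by HTRF competition, 1hr.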
Potency is read from the fitted curve at half-maximal effect.

Chain of Beta-2 adrenergic receptor (Homo sapiens) (P07550 whole entry, looked up): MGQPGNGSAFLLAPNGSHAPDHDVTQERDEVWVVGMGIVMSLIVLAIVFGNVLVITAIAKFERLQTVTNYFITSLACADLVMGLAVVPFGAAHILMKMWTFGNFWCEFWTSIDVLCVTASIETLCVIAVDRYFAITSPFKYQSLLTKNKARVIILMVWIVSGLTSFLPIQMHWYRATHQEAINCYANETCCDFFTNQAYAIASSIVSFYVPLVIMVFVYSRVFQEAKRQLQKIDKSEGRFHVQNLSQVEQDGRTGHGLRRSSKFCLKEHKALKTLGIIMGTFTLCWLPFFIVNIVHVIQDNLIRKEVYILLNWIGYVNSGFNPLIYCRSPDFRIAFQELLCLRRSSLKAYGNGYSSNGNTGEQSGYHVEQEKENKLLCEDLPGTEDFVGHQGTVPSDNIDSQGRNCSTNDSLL

## CCOC(=O)NC(C)(C)Cc1ccc(Cl)cc1
  Potency: inactive

## C[N+]1(C)[C@@H]2CC[C@H]1CC(OC(=O)C(CO)c1ccccc1)C2 (stereo not given in full)
  Potency: inactive

## O=C(N[C@H]1N=C(c2ccccc2F)c2cccc3c2N(CC3)C1=O)c1cc2ccccc2[nH]1
  Potency: inactive

## CCOC(=O)NC(=S)Nc1ccccc1NC(=S)NC(=O)OCC
  Potency: inactive

## CC(=O)C(Cl)C(=O)N(C)C (stereo not given)
  Potency: inactive

## CCC1(c2ccccc2)C(=O)N=C(O)NC1=O (stereo not given)
  Potency: inactive

## O=c1[nH]oc2c1CCNC2
  Potency: inactive

## C=CC(=O)OCC(COC(=O)C=C)(COC(=O)C=C)COC(=O)C=C
  Potency: 24.3 µM (active)

## CCC[CH2][Sn]([CH2]CCC)([O]C(C)=O)[O]C(C)=O
  Potency: inactive

## COC(=O)N(C(=O)N1COC2(C(=O)OC)Cc3cc(Cl)ccc3C2=N1)c1ccc(OC(F)(F)F)cc1 (stereo not given)
  Potency: inactive

## Cn1cc(C2=C(c3cn(C4CCN(Cc5ccccn5)CC4)c4ccccc34)C(=O)NC2=O)c2ccccc21
  Potency: inactive

## CCCCCCCCCC(=O)O[C@H]1CC[C@H]2[C@@H]3CCC4=CC(=O)CC[C@@H]4[C@H]3CC[C@]12C
  Potency: inactive

## Cc1c([N+](=O)[O-])cc2c(c1[N+](=O)[O-])C(C)(C)CC2(C)C
  Potency: inactive

## Oc1cccc(-c2ccccc2)c1
  Potency: inactive

## COC(=O)C(C)Oc1ccc(Oc2ccc(Cl)cc2Cl)cc1 (stereo not given)
  Potency: inactive

## CC1NCCOC1c1ccccc1 (stereo not given)
  Potency: inactive

## Cc1ccccc1C(=O)Nc1cccc(OC(C)C)c1
  Potency: inactive

## OC(c1ccccc1)(c1ccccc1)C1CCNCC1
  Potency: inactive

## CCN(CCO)CCn1c(Cc2ccccc2)nc2c1c(=O)n(C)c(=O)n2C
  Potency: inactive

## CCCCC(CC)COC(=O)OOC(C)(C)C (stereo not given)
  Potency: inactive

## COP(N)(=S)Oc1ccccc1C(=O)OC(C)C (stereo not given)
  Potency: inactive

## ClC(Cl)C(Cl)Cl
  Potency: inactive

## CCOP(=S)(OCC)SCS(=O)(=O)CC
  Potency: inactive

## C=CC(=O)N(C)C
  Potency: inactive

## O=C(Nc1ccc2[nH]ccc2c1)c1cc2cc(F)ccc2n1Cc1cccc(F)c1
  Potency: inactive

## OC(c1ccc(F)cc1)(c1cncnc1)c1ccccc1Cl (stereo not given)
  Potency: inactive

## II
  Potency: inactive

## CSSC
  Potency: inactive

## CCOc1cc(OP(=S)(OC)OC)nc(CC)n1
  Potency: inactive

## CCCCc1ccc(O)cc1
  Potency: inactive

## CNCC(=O)c1ccc(O)c(O)c1
  Potency: 0.531 µM (active)

## CCOC(=O)COc1ccc(Cl)cc1Cl
  Potency: inactive

## Cc1cccc2sc3nncn3c12
  Potency: inactive

## CC(Cc1ccccc1)N(C)Cc1ccco1 (stereo not given)
  Potency: inactive

## C=CCOC(=O)C(C)(C)OC(=O)c1cc(-n2c(=O)cc(C(F)(F)F)n(C)c2=O)ccc1Cl
  Potency: inactive

## CCOP(=O)(OCC)O/C(=C/Cl)c1ccc(Cl)cc1Cl
  Potency: inactive

## COc1ccc([N+](=O)[O-])cc1O
  Potency: inactive

## CSC1=N[C@@](C)(c2ccccc2)C(=O)N1Nc1ccccc1
  Potency: inactive

## ClC(Br)Br
  Potency: inactive

## N#C/C(N)=C(/N)C#N
  Potency: inactive
